Hit rate of the full screen: of about 310,000 compounds, about 14,000 (4.5%) showed an effect of 50% or more. Effects have a minus sign here. Many of the other results were omitted from the sample, so strong results are more common in it than they were.
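Note: peak tail current of the secondary pulse compared with the same well before compound.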

human ether-à-go-go-related gene (hERG) potassium channel, sequence (Q12809 whole entry, looked up): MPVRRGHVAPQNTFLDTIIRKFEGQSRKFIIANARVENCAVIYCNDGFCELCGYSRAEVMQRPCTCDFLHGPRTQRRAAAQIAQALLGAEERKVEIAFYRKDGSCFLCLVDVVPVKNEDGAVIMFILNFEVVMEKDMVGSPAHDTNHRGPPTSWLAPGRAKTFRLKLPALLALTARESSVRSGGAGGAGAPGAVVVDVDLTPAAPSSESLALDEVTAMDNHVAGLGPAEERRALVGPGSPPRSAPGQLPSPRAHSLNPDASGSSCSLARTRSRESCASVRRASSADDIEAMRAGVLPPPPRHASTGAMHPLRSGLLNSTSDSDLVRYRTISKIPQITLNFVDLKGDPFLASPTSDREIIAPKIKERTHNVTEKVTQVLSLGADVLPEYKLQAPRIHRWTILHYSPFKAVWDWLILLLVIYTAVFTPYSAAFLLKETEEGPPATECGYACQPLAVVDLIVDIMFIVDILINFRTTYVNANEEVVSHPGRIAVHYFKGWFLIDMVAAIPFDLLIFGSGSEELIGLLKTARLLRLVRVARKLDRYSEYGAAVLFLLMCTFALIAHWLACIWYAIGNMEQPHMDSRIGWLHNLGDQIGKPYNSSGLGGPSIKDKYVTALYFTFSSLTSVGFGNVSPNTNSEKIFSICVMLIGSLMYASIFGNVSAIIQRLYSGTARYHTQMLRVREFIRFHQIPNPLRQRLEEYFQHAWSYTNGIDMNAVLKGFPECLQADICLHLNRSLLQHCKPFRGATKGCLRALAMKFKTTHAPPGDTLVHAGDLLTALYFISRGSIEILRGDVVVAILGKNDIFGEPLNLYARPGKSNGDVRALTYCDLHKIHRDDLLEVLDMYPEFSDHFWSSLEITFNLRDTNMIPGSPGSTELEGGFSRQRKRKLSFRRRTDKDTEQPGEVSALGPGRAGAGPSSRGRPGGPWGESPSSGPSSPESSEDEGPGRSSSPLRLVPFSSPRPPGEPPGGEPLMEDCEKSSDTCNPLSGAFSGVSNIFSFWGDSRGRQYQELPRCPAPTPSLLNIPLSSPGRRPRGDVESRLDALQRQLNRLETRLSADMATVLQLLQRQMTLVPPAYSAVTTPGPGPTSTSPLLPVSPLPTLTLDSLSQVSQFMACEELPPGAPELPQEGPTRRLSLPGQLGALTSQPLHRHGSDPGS

The test addresses human ether-à-go-go-related gene (hERG) potassium channel (human, UniProt Q12809). The test is described as follows: primary screen, population patch clamp on CHO cells stably expressing hERG; higher = less effect of the substance.
As to `CCN1/C(=C2/SC(=S)N(C)C2=O)C=Cc2cc(C)ccc21`, the “hERG current change (%, negative = inhibition) at 10uM” value is -1.96%. Then `O=C(NCCCN1CCOCC1)c1cccc(S(=O)(=O)N2CCOCC2)c1`, with 8.97%; and `O=c1[nH]c2cc3c(cc2cc1CN(CCO)S(=O)(=O)c1ccccc1)OCCO3`, with -19%. As for `O=C(CSc1ccc(-c2ccco2)nn1)NCc1ccccc1Cl`, the “hERG current change (%, negative = inhibition) at 10uM” value stood at -49.1%. Then `Cl.N=c1sccn1CC(=O)N1N=C(c2ccc(Cl)cc2)CC1c1ccco1` (stereo not shown), with -79.5%; and `Cc1noc(C)c1COc1cccc(C(=O)NCc2ccccc2Cl)c1`, with -11.3%. Then `CCOC(=O)Cn1c(C)nc2c(C(=O)OCC)sc(C)c2c1=O`, with -5%. `O=C(/C=C/Nc1ccccc1F)c1cccs1`: the “hERG current change (%, negative = inhibition) at 10uM” value is 1.08%. Turning to `Cc1ccc(C(=O)N/C(=C\c2cccs2)C(=O)NCc2cccnc2)cc1`, the “hERG current change (%, negative = inhibition) at 10uM” value was -58%. In the case of `COc1cccc(CNCCO)c1OCc1ccccc1Cl.Cl`, the “hERG current change (%, negative = inhibition) at 10uM” value is -8.68%.

Take `CC1CCCN(CCC(=O)Nc2ccccc2)C1.Cl` (stereo not shown): the “hERG current change (%, negative = inhibition) at 10uM” value was 12.2%. Then `Cc1cc(=O)oc(C)c1C(=O)NCc1ccccc1`, with 11.2%; and `O=C(Nc1ccccc1-c1ccccc1)NC1CC2CCCC(C1)N2CCc1ccccc1` (stereo not shown), with -53.3%; and `CN(Cc1cnn(C)c1)Cc1nc(-c2ccc(Cl)cc2)no1`, with -4.26%. Consider `CCCN(CCC)c1ncnc2nc[nH]c12`, for which the “hERG current change (%, negative = inhibition) at 10uM” value is -7.36%. As for `S=c1[nH]ncn1/N=C/c1ccc(N2CCOCC2)cc1`, the “hERG current change (%, negative = inhibition) at 10uM” value worked out at 14.9%. As to `COc1cc(C#N)ccc1OCC(=O)NCCC1=CCCCC1`, the “hERG current change (%, negative = inhibition) at 10uM” value was determined as -13.2%. As for `Cc1ccc(NC(=O)C2(c3ccccc3)CCOCC2)c([N+](=O)[O-])c1`, the figure is -22.5%; as for `Cc1cc(SCC(=O)Nc2cccc(S(N)(=O)=O)c2)c(C)cc1Br`, 30.8%. Turning to `COCCCNc1nc2nonc2nc1N1CCN(C2CCCC2)CC1`, the “hERG current change (%, negative = inhibition) at 10uM” value is listed as -20.2%. Then `O=C(O)CC(NC(=O)COc1ccccc1)c1cccc([N+](=O)[O-])c1` (stereo not shown), with 18.8%. As for `COc1cccc(-c2cn(C[C@H]3CC[C@@H]([C@@H]4CC[C@H](Cn5cc(-c6cccc(OC)c6)nn5)O4)O3)nn2)c1`, the “hERG current change (%, negative = inhibition) at 10uM” value is on record as -72.7%. Regarding `CCOC(=O)c1sc(=NC(=O)c2cccc(C)c2)n(C)c1C`, the “hERG current change (%, negative = inhibition) at 10uM” value is on record as 8.38%. Consider `CSc1cccc(NC(=O)C2CCN(S(=O)(=O)c3ccc4c(c3)NC(=O)CO4)CC2)c1`, for which the “hERG current change (%, negative = inhibition) at 10uM” value is 12.3%.

Take `Cn1c(SCCOc2ccc(Cl)cc2)nnc1-c1ccncc1`: the “hERG current change (%, negative = inhibition) at 10uM” value is -56.3%. Regarding `CCC(=O)/C=C1/Sc2ccccc2N1CC`, the “hERG current change (%, negative = inhibition) at 10uM” value was 7.66%. As for `COc1ccc(NC(=O)c2cc([N+](=O)[O-])ccc2N2CCN(C)CC2)cc1`, the “hERG current change (%, negative = inhibition) at 10uM” value is reported as -43.4%. With `CCOC(=O)C1(Cc2ccc(OC)cc2)CCN(C(=O)c2cccc3nccnc23)CC1`, the “hERG current change (%, negative = inhibition) at 10uM” value was -31.4%. Then `CCOc1ncccc1C(=O)OCc1ccc(Cl)cc1`, with -20%; and `Cc1ccc(C(=O)Nc2ccc(N3CCOCC3)cc2)cc1S(=O)(=O)N1CCCCC1`, with -10.1%. Then `O=C1OC(c2ccc(Cl)cc2)=N/C1=C\N1CC2CC(C1)c1cccc(=O)n1C2` (stereo not shown), with -72%; and `COc1ccccc1CNC(=O)C1CCN(Cc2nc(-c3cccc(Cl)c3)oc2C)CC1`, with -78%; and `CCOc1ccc(NC(=S)N2CCCN(Cc3cc(C)ccc3C)C2)cc1`, with -57.8%. In the case of `O=C(Nc1ccc2nc(-c3ccc4nc[nH]c4c3)[nH]c2c1)c1cccs1`, the “hERG current change (%, negative = inhibition) at 10uM” value was 17.1%. `COc1ccc(N(C(=O)c2ccc3c(c2)OCO3)C2C=CS(=O)(=O)C2)c(OC)c1` (stereo not shown): the “hERG current change (%, negative = inhibition) at 10uM” value is listed as -22.3%. As for `COc1cc(C(=O)N2CCN(C3CCCCC3)CC2)cc(OC)c1OC.O=C(O)C(=O)O`, the figure is 2.07%; as for `Cc1nc2ccccc2n1CC(O)COc1ccc(Br)cc1` (stereo not shown), -49.9%. As for `CCN(CC)CCNc1nc(-c2ccc(OC)cc2)c(-c2ccc(OC)cc2)s1`, the figure is -52.6%; as for `O=S(=O)(c1ccccc1OC(F)(F)F)N1CCN(c2ccnc3cc(Cl)ccc23)CC1`, -18.4%; as for `CC(=O)c1c(N2CCN(c3ccccc3)CC2)nc(=S)n(-c2ccccc2)c1C`, -20.1%. As for `CCOc1cc2[nH]c(=O)n(CCCN3CCCC3=O)c(=O)c2cc1OCC`, the figure is -6.1%; as for `COC(=O)c1ccc(/C=N\NC(=O)CC(=O)NCCc2ccccc2)cc1`, 19.8%. Regarding `Cc1ccc(OCC(=O)N2CCN(Cc3ccc4c(c3)OCO4)CC2)cc1C`, the “hERG current change (%, negative = inhibition) at 10uM” value was -24.6%. Then `COc1ccc2ccccc2c1-c1sc(Nc2ccccc2)n[n+]1-c1ccc(F)cc1.[Cl-]`, with -57.4%.

For the molecule `O=C(NCc1ccc2c(c1)OCO2)c1ccc(CS(=O)Cc2cccc(Cl)c2)o1` (stereo not shown), the “hERG current change (%, negative = inhibition) at 10uM” value is reported as -23.6%. Then `Cc1ccc(C(=O)NCCc2ccc(S(=O)(=O)N3CCCC3)cc2)cc1`, with -0.599%. Regarding `CCc1noc(C)c1C(=O)NNC(=O)c1ccccc1F`, the “hERG current change (%, negative = inhibition) at 10uM” value came out at 21%.

With `CCOC(=O)c1[nH]ncc1CN1CCC(Cc2ccccc2)(C(=O)OCC)CC1`, the “hERG current change (%, negative = inhibition) at 10uM” value stood at -35.3%.

Consider `Cc1ccc(OCCN2CCN(C(=O)CCC(=O)Nc3nnc(CC(C)C)s3)CC2)cc1`, for which the “hERG current change (%, negative = inhibition) at 10uM” value was found to be -43.5%. As for `[2H]c1c([2H])c([2H])c(-c2nc(N3CCCCCC3)sc2C(=O)c2ccccc2)c([2H])c1[2H]`, the figure is -2.19%; as for `CCC(/C=C1\Sc2ccc(OC)cc2N1CC)=C\c1sc2ccc(OC)cc2[n+]1CCCS(=O)(=O)[O-]`, 15%. Then `CCOC(=O)c1nn(-c2ccc(C)cc2)c2nc(Nc3ccccc3)cc(=O)n12`, with 21.9%; and `CC1CN(CC(O)COc2ccccc2C(C)(C)C)CC(C)O1.Cl` (stereo not shown), with -10.1%; and `COC(=O)c1cc(COC(=O)c2nc3nccc(C)n3n2)oc1C`, with 15.7%. As for `O=C(C(Cc1ccccc1)n1cccc1)N1CCCCC1` (stereo not shown), the “hERG current change (%, negative = inhibition) at 10uM” value is listed as 2.03%. For `CSc1ccc(CN(C)CC(=O)N(C)CC(=O)Nc2ccccc2Br)cc1`, the “hERG current change (%, negative = inhibition) at 10uM” value is -56.9%.

In the case of `Cc1ccccc1OC(=O)Cn1c(C(F)(F)F)nc2ccccc21`, the “hERG current change (%, negative = inhibition) at 10uM” value is on record as 3.95%.

With `COc1ccc(-c2cc(C(F)(F)F)n3nc(C(=O)NCCCn4ccnc4)cc3n2)cc1`, the “hERG current change (%, negative = inhibition) at 10uM” value is -41%.

Consider `Cc1ccccc1Nc1nc(N)nc(CN2CCN(c3ccccn3)CC2)n1`, for which the “hERG current change (%, negative = inhibition) at 10uM” value is -66.6%. As for `Cc1nc2scc(-c3ccccc3)c2c(=O)o1`, the figure is -12.7%; as for `Cc1ccc(C[n+]2c(-c3ccc(C)cc3)cc(-c3ccc(C)cc3)cc2-c2ccc(C)cc2)cc1.[O-][Cl+3]([O-])([O-])[O-]`, -75.6%; as for `CCNCc1cc(Br)c(OCC(=O)Nc2ccccc2)c(OC)c1.Cl`, -19.8%.

With `O=C(Nc1cccnc1)c1cc2c(s1)-c1ccccc1OC2`, the “hERG current change (%, negative = inhibition) at 10uM” value is -2.06%. Then `Cc1ccc(Cl)cc1N1CCN(S(=O)(=O)c2cccc(S(=O)(=O)N3CCCC3)c2)CC1`, with 2.64%; and `C=CCN1C(=O)/C(=C/c2ccc(OC)cc2)S/C1=N/c1nccs1`, with 13.4%. Regarding `COC(=O)c1cc(=O)nc2scc(C)n12`, the “hERG current change (%, negative = inhibition) at 10uM” value was -23.1%. Regarding `Cl.c1ccc(CCn2nnnc2C(c2cccs2)N2CCN(Cc3ccc4c(c3)OCO4)CC2)cc1` (stereo not shown), the “hERG current change (%, negative = inhibition) at 10uM” value was -24.1%. As for `CC1CCN(S(=O)(=O)c2ccc(C(=O)NC3CCS(=O)(=O)C3)cc2)CC1` (stereo not shown), the figure is -5.94%; as for `CCC(=O)Nc1ccc(NC(=O)CSc2nnc(-c3ccco3)n2CC)cc1`, 8.22%.

For `OCCOc1ccc(C2=NCCO2)cc1`, the “hERG current change (%, negative = inhibition) at 10uM” value was -23.3%. As for `CN1C[C@@H]2C(c3ccc(Cl)nc3)C3(c4ccc(C#N)cc4)CC2(C3)[C@H]1c1ccccc1` (stereo partly shown), the figure is -54.9%; as for `Cc1ccc(S(=O)(=O)CC(=O)N2CCCCCC2)cc1`, 13.6%; as for `Cc1cc(Cl)cc(C)c1OCCCCCn1ccnc1`, -28.1%. As for `Cn1c(=O)[nH]c(=O)c2c1nc(CN1CCN(c3ccccc3F)CC1)n2CCCc1ccccc1`, the figure is -33.7%; as for `CN(C(=O)C(Cl)Cl)C1CC2C=CC1C2` (stereo not shown), 5.29%. As for `CCOc1ccc2c(C)nc(NC3=NC(C)(C)C=C(C)N3)nc2c1`, the figure is -45%.

`COc1ccc(NC(=O)C2CCN(c3cnccn3)CC2)cc1OC`: the “hERG current change (%, negative = inhibition) at 10uM” value is on record as 15.5%. As to `Cc1cc2oc(=O)cc(C)c2c(=O)o1`, the “hERG current change (%, negative = inhibition) at 10uM” value is given as -65.8%. Take `N#Cc1ccc(Nc2nc(-c3ccc(O)cc3O)cs2)cc1C(F)(F)F`: the “hERG current change (%, negative = inhibition) at 10uM” value is 11.9%. In the case of `CCC(CC)c1nnc(NC(=O)C2CC(=O)N(CCc3ccc(OC)c(OC)c3)C2)s1` (stereo not shown), the “hERG current change (%, negative = inhibition) at 10uM” value is -0.537%. In the case of `CCN(CC)c1nc(C(N)=O)cc(-c2ccccc2)n1`, the “hERG current change (%, negative = inhibition) at 10uM” value is given as -0.608%. For `CCOc1ccccc1C(=O)NCCCN1CCN(CCCNC(=O)c2ccccc2OCC)CC1`, the “hERG current change (%, negative = inhibition) at 10uM” value is -53.3%. Take `CCN1C(=S)N[C@@H](c2ccccc2)C(C(=O)OC)=C1C`: the “hERG current change (%, negative = inhibition) at 10uM” value is 14.8%. As for `N=c1c2c(ncn1CCCO)Oc1ccc3ccccc3c1C2c1ccccc1` (stereo not shown), the figure is -53.6%; as for `COc1cccc(-c2cc(C(=O)NCCc3ccccc3)no2)c1`, 11.9%. Then `CCC(CC)C(=O)c1c[nH]c(C(=O)O)c1`, with 19.6%.

Regarding `COc1ccc(C(=O)C2CCCN(Cc3cccn3-c3ccccn3)C2)c(OC)c1` (stereo not shown), the “hERG current change (%, negative = inhibition) at 10uM” value is on record as -74.6%.

In the case of `Cc1sc2nc(CN3CCCCC3)nc(N3CCN(C(=O)c4ccco4)CC3)c2c1C`, the “hERG current change (%, negative = inhibition) at 10uM” value is on record as -75%.

These data come from paper PMC4336329 (PLoS ONE, 2015).
